# An excerpt weighted towards active compounds, which were near 22% of everything screened.
# CHX counter – counter-screen for Shiga toxin inhibitors: cycloheximide protein synthesis inhibition | cell reporter, cycloheximide protein synthesis inhibition counterscreen | max response, % | 12% of 300,000 active | AID 2314; in the data active = max response mostly above about 13%, no sharp cut-off; inactive = mostly below about 14%; note: read at 38.3 µM for the half of the compounds with a filed dose; 0% is about no effect
# Shiga inhibitor – inhibitors of Shiga toxin in Vero cells; Vero cells, Shiga toxin protein synthesis inhibition reporter; inhibition, % at 38.7 µM; 9.2% of 290,000 active; AID 2315; in the data active = inhibition mostly above about 28%, no sharp cut-off; inactive = mostly below about 43%; note: 0% is about no effect
# LmPK inhibitor – inhibitors of Leishmania mexicana pyruvate kinase. Q27686. purified LmPK, Kinase-Glo ATP luminescence, 1 h. Potency, µM (series often up to 57.5 µM), for inactives: at the top dose activity change, negative = inhibition, most hits filed as inhibitors. 0.37% of 290,000 active. AID 1721; note: potency is the fitted concentration of half-maximal effect; % is set by controls: 0 for no effect and ±100 for the full control effect
# Target sequence (Q27686 whole entry, looked up): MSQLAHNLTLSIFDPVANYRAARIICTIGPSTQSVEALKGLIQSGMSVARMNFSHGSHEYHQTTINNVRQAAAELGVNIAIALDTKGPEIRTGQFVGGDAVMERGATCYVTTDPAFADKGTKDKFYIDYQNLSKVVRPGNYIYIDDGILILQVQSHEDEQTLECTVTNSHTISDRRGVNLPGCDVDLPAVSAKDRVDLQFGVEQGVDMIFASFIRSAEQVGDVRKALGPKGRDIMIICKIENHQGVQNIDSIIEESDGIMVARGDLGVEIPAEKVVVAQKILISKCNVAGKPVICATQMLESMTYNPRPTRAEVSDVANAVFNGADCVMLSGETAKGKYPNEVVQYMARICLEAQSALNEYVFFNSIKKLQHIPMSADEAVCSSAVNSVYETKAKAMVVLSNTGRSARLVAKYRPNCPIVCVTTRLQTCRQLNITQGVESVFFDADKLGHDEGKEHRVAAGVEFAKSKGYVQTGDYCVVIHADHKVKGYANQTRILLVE
#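 Kinase-Glo luminescence read after 1 h RT reaction of 0.1 nM LmPK with 0.5 mM PEP and 0.1 mM ADP. Activity scaled between uninhibited and enzyme-free controls.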
# Pf growth 96h – P. falciparum growth inhibition at 96 hours. 6.9% of 320,000 active. P. falciparum luciferase reporter growth, 96 h. Potency, µM (titrated, usually from 28.7 µM), without a hit: top-dose activity change, negative = inhibition, actives largely listed as inhibitors; note: potency is the fitted concentration of half-maximal effect; % is set by controls: 0 for no effect and ±100 for the full control effect
#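 Luminescence readout: decreased luciferase signal marks inhibited growth of reporter-expressing P. falciparum in infected red cells (2% hematocrit, 0.05% parasitemia final), exposed to compound two generations (96 h, 37 C, 5% CO2).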
# Pf growth 48h – P. falciparum growth inhibition at 48 hours (one generation) | AID 504832 | 5.9% of 310,000 active | P. falciparum luciferase growth in erythrocytes, 48 h | Potency, µM (series often up to 28.7 µM), for inactives: at the top dose activity change, negative = inhibition, actives largely listed as inhibitors; note: potency is the fitted concentration of half-maximal effect; % is set by controls: 0 for no effect and ±100 for the full control effect
#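 Cell-based growth assay: transgenic P. falciparum expressing firefly luciferase, cultured in red cells within RPMI 1640 containing 0.5% w/v Albumax, 24 mM bicarbonate and gentamycin. A drop in luciferase activity indicates inhibition.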
# The depositor's hits bear a star; u = inconclusive; x = no result given; + = active, no number. Unless noted, calls come from the whole dose curve; as a rule, active = well fitted inhibition curve with a large enough effect; inconclusive = small, poorly fitted or top-dose-only effect, or another doubt; inactive = no such curve, though single readings can be large or run the other way.
SMILES,CHX counter,Shiga inhibitor,LmPK inhibitor,Pf growth 96h,Pf growth 48h
O=C(NC(=O)c1ccc(Cl)cc1)OC1CCCCC1,48*,63*,-1%,24%,13%
Cn1c(C2=C(O)CN(Cc3ccccc3)C2=N)[n+](C)c2ccccc21,15,50,2%,-13%,-5%
CCOc1ccc2c(C)cc(=O)oc2c1OCC,14,-9,-1%,39%,u
C=C(C)C1CC=C(C)/C(=N/NC(=O)COc2ccccc2Cl)C1 (centres undefined),-4,19,-1%,u,u
COc1cc(NC(=O)CCN2CCN(C/C=C/c3ccccc3)CC2)cc(OC)c1,-2,6,-10%,0%,u
CCCCCCSc1ccc([C@H]2N[C@@](Cc3ccccc3)(C(=O)OC)[C@H]3C(=O)N(CC)C(=O)[C@@H]23)cc1,x,x,x,0.47µM*,0.83µM*
CCCn1c(NCc2cccc(OC)c2OC)nc2ccccc21,25,49,3%,3%,u
CCn1c(C(=O)NC2CCC(C)CC2)cc2sccc21 (centres undefined),38*,73*,0%,-18%,113%
CCCCCCCC#Cc1ccccc1/C=N/S(=O)c1ccc(C)cc1 (centres undefined),-2,-5,5%,-8%,-57%
O=C(NNc1ncnc2ccccc12)c1cccc(Cl)c1,31*,52*,-2%,60%,65%
Cc1nnc(NC(=O)C(C)Sc2nnc(CNC(=O)c3ccccc3F)n2C)s1 (centres undefined),x,x,x,u,-8%
O=C(CSc1nnc(NC(=O)c2ccccc2Cl)s1)Nc1ccc2c(c1)oc1ccccc12,34*,54*,-4%,u,108%
Cc1nc2ccccc2cc1OCc1ccc(Cl)cc1,54*,101*,-3%,14%,3%
Cc1cccc(NC(=O)CC23CC4CC(C2)CC(n2nnc(C)n2)(C4)C3)c1,-4,-11,0%,13µM*,u
O=C(Cc1ccccc1)Nc1nc2ccccc2s1,26*,49*,4%,-20%,168%
Fc1ccccc1CSc1ncnc2c1oc1ccccc12,-9,-11,1%,16%,46%
Cn1c(SCC(=O)N2CCCCC2)nc2cccnc21,-1,18,-2%,13µM*,30%
CC1(c2ccc(NC(=O)c3ccccc3F)cc2)CC1(Cl)Cl (centres undefined),35*,x,4%,9%,92%
Cc1ccc(-c2nnc(SCC(C)C)n2C)cc1,34*,138*,-3%,49%,43%
CCOC(=O)c1sc(NC(=O)CSc2nnnn2-c2ccc(C)c(C)c2)nc1C,1,-26,3%,2.3µM*,24%
O=C(CCCc1nc(-c2ccccc2Cl)no1)N1CCOCC1,-2,7,2%,u,-6%
O=C(NC(=S)Nc1ccc2c(c1)OCO2)c1ccccc1,47*,102*,-2%,40%,75%
O=S(=O)(Cc1ccccc1)Nc1ccc(S(=O)(=O)N2CCCC2)cc1,-2,6,5%,5%,2.3µM*
C/C(=N\NC(=O)CCCC(=O)O)c1c(-c2ccccc2)c2cc(Cl)ccc2[nH]c1=O,5,5,-2%,52%,24%
COc1cccc([C@@H]2CC=C(C(=O)O)CN2S(=O)(=O)c2ccc(C)cc2)c1,x,x,x,88%,-2%
SMILES,CHX counter,Shiga inhibitor,LmPK inhibitor,Pf growth 96h,Pf growth 48h
C=CCn1c(SCC(=O)c2c(C)[nH]c3ccccc23)nnc1-c1ccncc1,-2,19,0%,-4%,4%
COc1cccc(NC(=O)CN2C(=O)NC(C)(CCC(C)C)C2=O)c1 (centres undefined),-2,-7,-6%,17%,10µM*
Cc1cccc(COc2coc(CN3CCN(C(=O)c4ccco4)CC3)cc2=O)c1,x,x,x,12µM*,u
Cc1ccc([N+](=O)[O-])cc1S(=O)(=O)Nc1cccc(-c2ccc(N3CCOCC3)nn2)c1,x,x,x,5%,7%
CCN(CC)c1ccc(/C=C2\C(=O)c3ccc(C(=O)O)cc3C2=O)cc1,130*,+,-21%,-3%,-11%
CCOC(=O)C1=C(O)/C(=C/c2cn(CC(=O)N3CCCC3)c3ccccc23)SC1=Nc1ccccc1,1,-2,-1%,3.3µM*,4.7µM*
COC(=O)/C=C/C(=O)N1CCN(c2ccccc2)CC1,-1,32,-6%,u,-5%
Nc1nc(Nc2ccccc2)sc1C(=O)c1ccccc1,36*,90*,7%,6%,-17%
Cc1nonc1C(=O)N/N=C/c1cc2c(cc1Br)OCO2,28*,46,-13%,-24%,7%
COc1ccc(C2CC(c3ccccc3)Oc3c(C)ccc(C(C)C)c32)cc1 (centres undefined),1,13,x,x,x
CN1CCO/C1=C(\C(Cl)=C(Cl)Cl)[N+](=O)[O-],-3,-6,-3%,4%,-22%
Cc1cc(NC(=O)COc2coc(CN3CCN(c4ccccc4F)CC3)cc2=O)no1,x,x,x,9.3µM*,u
Cc1ccc(O)c(-c2cc(-c3ccc(F)cc3)no2)c1,37*,122*,-4%,u,10µM*
COc1cccc(OC)c1C(=O)Nc1nc(-c2ccccc2)cs1,4,x,7%,3%,u
Cn1c(C(=O)NC2CCCCCC2)cc2c(=O)n(C)c3ccccc3c21,-3,15,9%,-8%,x
COc1ccc(N2CCN(S(=O)(=O)CCNC(=O)/C=C/c3ccc4c(c3)OCO4)CC2)cc1,x,x,x,u,-17%
CCN1CCCC1CNC(=O)c1ccc2c(c1)N(Cc1cccc(Cl)c1)C(=O)c1ccccc1S2(=O)=O (centres undefined),-4,-13,-6%,u,u
COc1ccc([N+](=O)[O-])cc1NC(=O)C(C)OC(=O)/C=C/c1ccco1 (centres undefined),17*,36*,1%,-19%,9%
Cc1nn2c(N)c(-c3ccccc3)cnc2c1-c1ccccc1,17*,31,-6%,58%,43%
CCCCCCCCCCCCCC(=O)OCC(COP(=O)([O-])OCC[N+](C)(C)C)OC(=O)CCCCCCCCCCCCC (centres undefined),x,x,x,9%,9%
CC(COc1ccc(/C=C/c2ccccc2)cc1)[N+](C)(C)C (centres undefined),x,x,x,0.93µM*,1.3µM*
O=C(Nc1ccc2c(c1)OCCO2)C1CCN(C(=O)c2ccc(F)cc2)CC1,31*,109*,0%,45%,54%
CCOC(=O)c1cc(-c2ccccc2)sc1NC(=O)CSc1nnnn1C,1,-9,-4%,u,u
COc1cccc(CN(C)C(=O)c2ccc3nccnc3c2)c1,-3,-14,0%,u,x
CC(C)Cc1cc(C(=O)Nc2cccc(O)c2)no1,10,13,u,214%,1%
CCOC(=O)C1(Cc2cccc(OC)c2)CCN(CCO)CC1,-1,-7,6%,u,-1%
